Results as given in PubChem BioAssay AID738 (SRMLSC, 2007).
Hit rate of the full screen: of about 98,000 compounds, about 4,900 (5%) were called active. Cut-off read from the data, not from the text of the source: active = inhibition above about 30%; inactive = the rest. Shown is part of a subset that was picked to be rich in actives.

Experiment: yeast control strain growth suppression – counter-screen for post-Golgi transport modulator project, primary screen (AID 738)
Details: efflux-deficient yeast background strain, growth absorbance A615, 16 h; at 10 µM; stronger effect = higher value

SMILES | inhibition
O=c1c2ccccc2nc2n1C(CSCc1ccccc1)CS2 (stereo not given) | 3.79% (inactive)
CCOC(=O)c1ccc(NC(=O)CSc2ncccn2)cc1 | 31.1% (active)
COc1ccccc1N1CCN(C(=O)c2cc3c(-c4ccc(Cl)cc4)nn(C)c3s2)CC1 | 16.3% (inactive)
O=C(COC(=O)c1n[nH]c2ccccc12)NCc1ccccc1 | 4.29% (inactive)
COc1cc(Cl)c(C)cc1NC(=O)CSc1nnc(-c2ccco2)n1CC(C)C | 34% (active)
Cc1ccc(C2CC(=O)NC(SCC(=O)OCc3ccccc3)=C2C#N)o1 (stereo not given) | 32% (active)
CCCCNC(=O)CSc1nc2ccc(NC(=O)CSc3nnc(COc4ccccc4C)n3C)cc2s1 | -0.61% (inactive)
CS(=O)(=O)N(CC(O)Cn1c2ccccc2c2ccccc21)c1cccc2ccccc12 (stereo not given) | 46.2% (active)
O=C(Nc1ccccc1)c1nnsc1S(=O)(=O)c1ccc(Cl)cc1 | 97.8% (active)
CCN1CCC(=NNC(=O)c2ccc(C)c([N+](=O)[O-])c2)CC1 | 3.82% (inactive)
c1ccc(CSc2nnc(-c3ccco3)n2Cc2ccccc2)cc1 | 38.6% (active)
CCN(CC)CCN1C(=O)C(=O)/C(=C(/O)c2cnn(-c3ccccc3)c2C)C1c1cccs1 (stereo not given) | 10.5% (inactive)
Cc1nnc(NC(=O)Cn2c(=O)sc3ccccc32)s1 | -3.03% (inactive)
CCCCCn1c(SCCC(C)C)nc2c1c(=O)[nH]c(=O)n2C | 35.5% (active)
CSc1ccccc1C(=O)Nc1cccc(C(C)=O)c1 | -2.07% (inactive)
Cc1cc(C)cc(NS(=O)(=O)c2ccc(Oc3ncc(C(F)(F)F)cc3Cl)cc2)c1 | 33% (active)
CCCCCCn1c(SCC(=O)c2ccccc2)nc2c1c(=O)[nH]c(=O)n2C | 12.4% (inactive)
Cc1cc(Nc2ccccc2)nc(N)n1 | 4.89% (inactive)
Cc1ccc(C(=O)NNC(=O)OC(C)(C)C)c(Cl)c1 | -3.45% (inactive)
Cc1ccc2nc(SCc3nnc(-c4ccccc4[N+](=O)[O-])o3)c(C#N)cc2c1 | 23.2% (inactive)
COc1ccc(Oc2c(Cl)cnn(-c3ccccc3)c2=O)cc1 | -3.86% (inactive)
CCCCNC(=S)NNC(=O)c1cc(C)on1 | 6.93% (inactive)

SMILES | inhibition
CS(=O)(=O)NCc1ccc(C(=O)NCc2ccccc2)cc1 | 8.59% (inactive)
CCC(=O)N(Cc1ccccc1)c1ccccn1 | 1.04% (inactive)
COc1ccccc1CNC(=O)c1ccc(SC)cc1OC | 17.5% (inactive)
CCCOc1ccccc1C1CC(=O)Nc2cc3c(cc21)OCO3 (stereo not given) | 34.1% (active)
CC(=O)c1c(C)[nH]c(C(=O)NCc2ccc(C)cc2)c1C | 5.25% (inactive)
CC1CCc2c(sc(NC(=O)c3ccc(Cn4cc(Br)cn4)o3)c2C(N)=O)C1 (stereo not given) | 10.8% (inactive)
CC(C)(C)NC(=O)NC(=O)COC(=O)Cn1c(C(F)(F)F)nc2ccccc21 | 2.81% (inactive)
CC(C)CC(=O)N/C(N)=N/c1nc2ccccc2s1 | 13.9% (inactive)
Cc1cccc2cc(CN(Cc3ccc4c(c3)OCO4)Cc3nnnn3C3CCCC3)c(=O)[nH]c12 | 20.4% (inactive)
O=C(Nc1cccn(Cc2c(Cl)cccc2Cl)c1=O)c1ccc(Cl)cc1 | -8.03% (inactive)
O=c1[nH]n(-c2cccc(Cl)c2)c2ncccc12 | 16.8% (inactive)
O=C(O)c1cnn2c(C(F)(F)F)cc(-c3ccccc3)nc12 | -4.57% (inactive)
S=C(NCc1cccs1)Nc1ccc(Cl)cc1 | 1.15% (inactive)
COc1ccccc1N1CCN(C(=O)c2cc(-c3ccc(Br)cc3)on2)CC1 | 33.2% (active)
C/C(=N\NC(=O)c1ccccc1C)c1ccc(N2CCOCC2)cc1 | -0.44% (inactive)
CCOC(=O)Cc1csc(NC(=O)CSc2nc(C)cc(=O)[nH]2)n1 | 3.73% (inactive)
O=C(Nc1ccccc1)O/N=C1\CCCCC1c1ccc([N+](=O)[O-])cc1[N+](=O)[O-] (stereo not given) | 47.9% (active)
CCCCN(CC)C(=O)CN(C)S(=O)(=O)c1cccc2nsnc12 | 7.72% (inactive)
CC(=O)c1ccc2c(c1)c1ccccc1n2CC(C)C | 23.7% (inactive)
O=S(=O)(NC1CCCCC1)c1ccc(F)c2ccccc12 | 35.4% (active)
O=c1c2ccccc2nc2n1C(CSCc1cccc(C(F)(F)F)c1)CS2 (stereo not given) | 4.97% (inactive)
O=C(CCCN1C(=O)c2cccc3cccc(c23)C1=O)N1CCN(Cc2ccc3c(c2)OCO3)CC1 | 13.6% (inactive)

SMILES | inhibition
O=C(NCCCN1CCCCCC1)C1CC(=O)N(C2CCCC2)C1 (stereo not given) | 39.6% (active)
CC(=O)c1cc2c(cc1NC(=O)CN1CCCCCC1)OCO2 | 5.16% (inactive)
COc1ccc(N2CCN(Cc3cc(=O)oc4ccc5ccccc5c34)CC2)cc1 | 31% (active)
CCCNC(=O)c1c(N)n(-c2ccc(S(N)(=O)=O)cc2)c2nc3ccccc3nc12 | -2.52% (inactive)
CC1=C(C)CC(C(=O)NNC(=O)c2ccccc2O)C(C(=O)O)C1 (stereo not given) | -0.3% (inactive)
O=C(NCCCn1ccnc1)Nc1ccc(Cl)cc1Cl | 0.62% (inactive)
CCN(CC)c1ccc(/C=N/Nc2nc(C)cc(=O)[nH]2)cc1 | -2.13% (inactive)
CN1CCN(c2ccc([N+](=O)[O-])c(Sc3nc4ccccc4[nH]3)c2)CC1 | 7.22% (inactive)
Cc1ccc(-c2noc(CSc3nnc(-c4ccccc4)n3C)n2)cc1 | 22.3% (inactive)
O=C(N/N=C/C=C/c1ccccc1)C1CC1(c1ccccc1)c1ccccc1 (stereo not given) | 64% (active)
CN1C(=O)C(CC(N)=O)N(NC(=O)c2ccc(Cl)cc2)C1=S (stereo not given) | -2.73% (inactive)
O=C(Nc1ccc2ccccc2c1)Nc1ccc2snnc2c1 | 67.9% (active)
CS(=O)(=O)c1sc2nc(-c3ccccc3)cc(-c3ccccc3)c2c1N | 10.9% (inactive)
C=CCn1c(C)cc(C(=O)CN2C(=O)c3ccccc3C2=O)c1C | 11.4% (inactive)
O=c1cc(CSc2ccccn2)nc(N2CCN(c3ccccc3)CC2)[nH]1 | 8.73% (inactive)
O=C(CNC(=O)c1ccccc1)NCC(=O)OCc1ccc(Cl)cc1 | 2.68% (inactive)
COc1ccc(N2CCN(C(c3cc4ccc(C)cc4[nH]c3=O)c3nnnn3C3CCCC3)CC2)cc1 (stereo not given) | -0.59% (inactive)
CC(=O)NNc1cc(=O)c2c(=O)n(C)c(=O)n(C)c2[nH]1 | 0.97% (inactive)
CCCCSc1[nH]c(=O)c(C(=O)OCC)cc1C#N | -5.6% (inactive)
O=C(CCCOc1ccccc1)NCc1ccco1 | 3.25% (inactive)
O=c1cc(CN2CCN(c3cccc(Cl)c3)CC2)c2cc3c(cc2o1)CCCC3 | 1.31% (inactive)
